Growth data for 15 compounds are collected here from PubChem BioAssay (NCI).

Each structure is given as a SMILES string. Compounds without any hit were thinned out: in the full panel of roughly 83,000, 20% have a hit.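 Negative percent growth values reflect cell death: -40 means 40% of the cells present at the start died, and -100 means all died.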 A number with no mark means an inactive call. Activity calls are given as the source filed them. The calls were made as follows: active = growth percent below 10; inactive = the rest.

What all share (assay): NCI-60 one-dose screen, 48 h (100 = growth as untreated, 0 = no growth, -100 = all killed)
The subject of one assay is T-47D breast. The conditions noted are these: 10 µM unless noted.
Another assay deals with BT-549 breast. The conditions noted are these: 10 µM unless noted.
A further assay deals with MDA-MB-435 melanoma. The conditions noted are these: 10 µM unless noted.
The subject of another assay is SW-620 colon. The conditions noted are these: 10 µM unless noted.
In another assay the test system is MCF7 breast. The conditions noted are these: 10 µM unless noted.
In the next assay the test system is HCT-116 colon. The conditions noted are these: 10 µM unless noted.
The subject of the next assay is HCC-2998 colon. The conditions noted are these: 10 µM.
The subject of another assay is KM12 colon. The conditions noted are these: 10 µM unless noted.

As to `CCOc1cccc(/C=N/NC(=O)c2ccccc2Nc2ccnc(C(F)(F)F)c2)c1O`, the growth was 16.5% with T-47D breast; 26.4% in the assay with BT-549 breast; 29.8% in the assay with MDA-MB-435 melanoma; 32.3% in the assay on SW-620 colon; 2.99% (active) in the assay on MCF7 breast; 14.7% with HCT-116 colon. In addition, the growth with HCC-2998 colon is 48.6%; in the assay on KM12 colon it was 33.2%.
On to `COc1ccc2c(CCC(c3ccccc3)c3ccccc3)c3[n+](cc2c1OC)CCc1cc2c(cc1-3)OCO2`, for which the growth is 5.67% (active) with T-47D breast; -29.1% (active) in the assay on BT-549 breast; -72% (active) in the assay on MDA-MB-435 melanoma; 11.5% with SW-620 colon; 9.86% (active) with MCF7 breast; 6.81% (active) in the assay with HCT-116 colon. The growth is -13.7% (active) in the assay on HCC-2998 colon and -76.7% (active) with KM12 colon.
On to `C=C1C(=O)O[C@H]2[C@H]1CC/C(C=Nc1c(N)cc(C(F)(F)F)cc1C(F)(F)F)=C\CC[C@@]1(C)O[C@@H]21`, for which the growth in the assay on T-47D breast was -27% (active); in the assay on BT-549 breast it was -31.5% (active); in the assay on MDA-MB-435 melanoma, -71.9% (active); with SW-620 colon it was -54.9% (active); in the assay with MCF7 breast, -2.09% (active); in the assay on HCT-116 colon, -72.8% (active). For the same compound, the growth with HCC-2998 colon is -77.5% (active); in the assay on KM12 colon, 14.4%.
In the case of `O=C1/C(=C\c2cccc(OCCCCCOc3ccc(Cl)cc3)c2)N=C2SCCCN12`, the growth with T-47D breast is 26.4%; with BT-549 breast, 57.4%; in the assay on MDA-MB-435 melanoma it was 46.1%; in the assay with SW-620 colon, 86.2%; with MCF7 breast it was 68.5%; in the assay with HCT-116 colon, 52.7%. Moreover, the growth was 71% in the assay on HCC-2998 colon and 48.2% in the assay on KM12 colon.
For the compound `COC(=O)Nc1nc2ccc(C(=O)c3ccc(N(C)C4COC4)cc3)cc2[nH]1`, the growth is 57.5% in the assay with T-47D breast; 9.02% (active) with BT-549 breast; -25.5% (active) in the assay with MDA-MB-435 melanoma; 28.5% in the assay with SW-620 colon; 16.3% in the assay on MCF7 breast; 7.08% (active) in the assay on HCT-116 colon. Further, the growth is 11% in the assay on HCC-2998 colon and 15.7% with KM12 colon.
With `CO[C@@H](C(=O)N1Cc2[nH]nc(NC(=O)c3ccc(N4CCN(C)CC4)cc3)c2C1)c1ccccc1`, the growth was -16.3% (active) in the assay with T-47D breast; -10.8% (active) in the assay with BT-549 breast; 19.5% with MDA-MB-435 melanoma; 21.5% in the assay on SW-620 colon; 17.7% in the assay with MCF7 breast; -35.7% (active) with HCT-116 colon. In addition, the growth in the assay on HCC-2998 colon was 26.4%; in the assay on KM12 colon, -28.7% (active).
In the case of `Nc1c(C(=O)c2ccccc2)sc2nc(-c3cccs3)cc(-c3cccs3)c12`, the growth was 36% in the assay on T-47D breast; 50.9% with BT-549 breast; -14.4% (active) in the assay on MDA-MB-435 melanoma; 28.8% with SW-620 colon; 45.9% in the assay with MCF7 breast; 16.8% in the assay with HCT-116 colon. Further, the results for the growth in the assay on HCC-2998 colon and with KM12 colon were 72.1% and 29.1%, respectively.
For the compound `Cc1nc(Nc2n[nH]c3c2CN(C(=O)N[C@H](CN(C)C)c2ccccc2)C3(C)C)c2sccc2n1`, the growth with T-47D breast was -25.2% (active); with BT-549 breast, -42.5% (active); in the assay with MDA-MB-435 melanoma, -66.2% (active); in the assay with SW-620 colon, 1.22% (active); in the assay with MCF7 breast, -3.74% (active); in the assay on HCT-116 colon, -9.97% (active). Further, the growth with HCC-2998 colon was -55.1% (active); with KM12 colon, -12.7% (active).
Turning to `COc1cc2ncnc(Nc3ccc(F)c(Cl)c3)c2cc1NC(=O)/C=C/CN1CCCCC1`, the growth in the assay with T-47D breast is -63% (active); with BT-549 breast, -32.4% (active); in the assay on MDA-MB-435 melanoma, -95.3% (active); in the assay with SW-620 colon it was -78.4% (active); in the assay with MCF7 breast, -53.7% (active); with HCT-116 colon, -78.5% (active). Moreover, the values for the growth with HCC-2998 colon and in the assay on KM12 colon were -88% (active) and -83.8% (active), respectively.
With `Cn1cc(-c2ccc(F)c(C(F)(F)F)c2)nc1C1CCN(c2ncnc3[nH]ncc23)CC1`, the growth in the assay with T-47D breast was 25.8%; with BT-549 breast, 43.1%; with MDA-MB-435 melanoma, 93.3%; in the assay on SW-620 colon, 89.2%; in the assay with MCF7 breast, 61.4%; in the assay with HCT-116 colon it was 68.9%. For the same compound, the growth is 95.5% in the assay with HCC-2998 colon and 73.5% with KM12 colon.
Regarding `O=C(Cc1ccc(-c2ccc(OCCN3CCOCC3)cc2)cn1)NCc1ccccc1`, the growth is 34.2% in the assay with T-47D breast; 3.61% (active) in the assay with BT-549 breast; -21.8% (active) with MDA-MB-435 melanoma; 21.3% with SW-620 colon; 10.7% in the assay on MCF7 breast; 6.1% (active) in the assay with HCT-116 colon. Moreover, the growth was 8.15% (active) in the assay on HCC-2998 colon and 6.91% (active) in the assay on KM12 colon.
Regarding `Cn1ccnc1C(=O)/C=C/c1ccc(CC(=O)Nc2ccc(Br)cc2)cc1`, the growth in the assay with T-47D breast was 4.43% (active); with BT-549 breast, 12.1%; in the assay with MDA-MB-435 melanoma, 45.6%; in the assay with SW-620 colon, 4.81% (active); with MCF7 breast it was 12%; with HCT-116 colon it was 12%. Besides, the figures for the growth with HCC-2998 colon and in the assay on KM12 colon were 15.3% and 4.87% (active), respectively.
`CN1CCN(c2ccc(OC(F)(F)F)c(Nc3ncc4c(n3)-c3c(c(C(N)=O)nn3CCO)CC4)c2)CC1`: the growth was 43.9% with T-47D breast; 27.8% in the assay with BT-549 breast; -50.5% (active) in the assay with MDA-MB-435 melanoma; 9.76% (active) in the assay with SW-620 colon; 22.1% in the assay with MCF7 breast; 9.89% (active) with HCT-116 colon. For the same compound, the growth was 17% with HCC-2998 colon and 9.34% (active) with KM12 colon.
With `COc1ccc2c(CCCC(c3ccccc3)c3ccccc3)c3[n+](cc2c1OC)CCc1cc2c(cc1-3)OCO2`, the growth in the assay on T-47D breast is -15.6% (active); in the assay with BT-549 breast, -65.6% (active); in the assay with MDA-MB-435 melanoma, -90.7% (active); with SW-620 colon, 0.287% (active); in the assay on MCF7 breast it was -3.37% (active); with HCT-116 colon it was -33.9% (active). Also, the growth was -81.9% (active) with HCC-2998 colon and -65% (active) with KM12 colon.
As for `N#Cc1c(C(F)(F)F)cc(Nc2ccc3nc(NCCN4CCCC4)oc3c2)n2c1nc1ccccc12`, the growth in the assay on T-47D breast is 66.9%; in the assay on BT-549 breast it was 72.3%; with MDA-MB-435 melanoma, 90.8%; in the assay with SW-620 colon, 37.4%; in the assay with MCF7 breast, 38.9%; with HCT-116 colon, 17.9%. Further, the growth with HCC-2998 colon is 68%; with KM12 colon, 73.9%.
